# According to PubChem BioAssay AID624255 (Broad Institute, 2012):
# The campaign covered roughly 77,000 compounds. About 4,600 (6%) were called active. Inconclusive results (about 1%) are left out. The sample holds actives, similar compounds and a random draw of the others, so the mix is not that of the screen.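 The calls were made as follows: active = mean inhibition above about 93%, with at least 55% of replicates each passing it (limit read from the data, passing the limit was not always enough); inconclusive = only one of those two conditions holds; inactive = neither condition holds.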
# Experiment: T. cruzi intracellular proliferation inhibitors, primary screen, cell-based, beta-gal Tulahuen parasites, NIH3T3 host, luminescence (AID 624255)
# Details: T. cruzi beta-gal in NIH3T3, GalScreen luminescence, 90 h; at 8.34 µM; stronger effect = higher value
row,Compound,inhibition
1,O=C(C[C@H]1CC[C@@H](NC(=O)c2ccncc2)[C@@H](CO)O1)Nc1ccccc1,19.5% (inactive)
2,C[C@@H]1CN([C@@H](C)CO)S(=O)(=O)c2ccc(C#Cc3ccc(F)cc3)cc2O[C@H]1CN(C)C(=O)c1ccccn1,103% (active)
3,Cc1ccccc1S(=O)(=O)Nc1ccc2c(c1)C(=O)N(C)[C@H]1CC[C@@H](CC(=O)O)O[C@H]1CO2,13.1% (inactive)
4,CCCC#Cc1ccc([C@H]2[C@@H](CO)N3CCCCN(S(=O)(=O)Cc4ccccc4)C[C@H]23)cc1,54.7% (inactive)
5,CCCC(=O)Nc1ccc2c(c1)C(=O)N(C)C[C@@H](OC)[C@H](C)CN(C(C)=O)[C@H](C)CO2,-1.03% (inactive)
6,O=C(Nc1ccc(C(F)(F)F)cc1)N[C@@H]1CC[C@H](CCNC(=O)c2ccccc2F)O[C@H]1CO,-57% (inactive)
7,O=C(c1ccccc1F)N1C[C@H]2[C@@H](c3ccccc31)[C@@H](CO)N2C(=O)c1ccc(F)cc1,103% (active)
8,O=C(C[C@@H]1C=C[C@H](NC(=O)Nc2ccc3c(c2)OCO3)[C@H](CO)O1)NCc1ccccc1,17.2% (inactive)
9,CO[C@H]1CN(C)C(=O)c2ccc(NC(=O)C3CC3)cc2OC[C@@H](C)N(C(=O)CN2CCOCC2)C[C@H]1C,-43.7% (inactive)
10,C[C@@H]1CN([C@H](C)CO)C(=O)c2cc(NS(=O)(=O)c3cccs3)ccc2O[C@@H](C)CCCCO[C@H]1CN(C)Cc1ccc(C(F)(F)F)cc1,97.6% (active)
11,C[C@@H]1CCCCO[C@H](CN(C)S(=O)(=O)c2ccc(F)cc2)[C@H](C)CN([C@@H](C)CO)C(=O)c2cc(NS(=O)(=O)c3ccccc3)ccc2O1,112% (active)
12,C[C@H](CO)N1C[C@H](C)[C@H](CN(C)Cc2ccc(C(F)(F)F)cc2)OCCCC[C@H](C)Oc2ccc(NS(=O)(=O)c3ccc(Cl)cc3)cc2C1=O,98.6% (active)
13,C[C@H]1CN([C@@H](C)CO)S(=O)(=O)c2ccc(C3=CCCC3)cc2O[C@H]1CN(C)Cc1cccc(C(=O)O)c1,18.6% (inactive)
14,COc1ccc(CNC(=O)C[C@H]2C[C@H]3c4cc(NS(C)(=O)=O)ccc4O[C@H]3[C@@H](CO)O2)cc1,-53% (inactive)
15,COCC#Cc1ccc2c(c1)O[C@H](CN(C)C(=O)CC1CC1)[C@@H](C)CN([C@@H](C)CO)S2(=O)=O,72.2% (inactive)
16,C[C@@H]1CN([C@@H](C)CO)C(=O)c2cccc(NC(=O)c3nc4ccccc4s3)c2O[C@H]1CN(C)S(=O)(=O)c1cccs1,82.6% (inactive)
17,Cn1cnc(S(=O)(=O)N2CC[C@@H]3[C@H]2c2cc(C#Cc4cccc(F)c4)ccc2N[C@@H]3CO)c1,-22.2% (inactive)
18,Cc1cccc(S(=O)(=O)N2CC[C@@H]3[C@H]2c2cc(C#Cc4ccccc4F)ccc2N[C@@H]3CO)c1,62.9% (inactive)
19,C[C@@H]1CN([C@@H](C)CO)S(=O)(=O)c2ccc(C#CCN(C)C)cc2O[C@@H]1CN(C)CC1CC1,-40.3% (inactive)
20,CCS(=O)(=O)Nc1ccc2c(c1)C(=O)N(C)[C@@H]1CC[C@@H](CC(=O)N3CCCCC3)O[C@H]1CO2,54.2% (inactive)
21,COc1ccc(-c2ccc3c(c2)O[C@@H](CN(C)CC2CCOCC2)[C@@H](C)CN([C@@H](C)CO)S3(=O)=O)cc1,40.6% (inactive)

row,Compound,inhibition
1,C[C@@H]1CN([C@H](C)CO)C(=O)c2cc(C#CCN(C)C)cnc2O[C@H]1CN(C)C(=O)Cc1ccncc1,67.2% (inactive)
2,CC(C)CC#Cc1cnc2c(c1)C(=O)N([C@@H](C)CO)C[C@@H](C)[C@H](CN(C)C(=O)Cc1ccncc1)O2,107% (active)
3,CC(C)NC(=O)N(C)C[C@H]1Oc2ncc(C#CC3CCCCC3)cc2C(=O)N([C@H](C)CO)C[C@@H]1C,84.2% (inactive)
4,CCCN1[C@H](C(=O)NCC)[C@@H](CO)[C@@H]2Cn3c(ccc(C4=CCCC4)c3=O)[C@@H]21,32% (inactive)
5,CCCC#Cc1ccc([C@@H]2[C@@H](C#N)N(C(=O)C3CCCC3)[C@@H]2CO)cc1,102% (active)
6,C[C@@H]1CCCCO[C@H](CN(C)S(=O)(=O)c2cccs2)[C@H](C)CN([C@@H](C)CO)C(=O)c2cc(NS(=O)(=O)c3cccs3)ccc2O1,-8.67% (inactive)
7,Cc1ccc(-c2cnc3c(c2)C(=O)N([C@H](C)CO)C[C@@H](C)[C@H](CN(C)Cc2ccccc2C(=O)O)O3)cc1,-6.32% (inactive)
8,COCC#Cc1ccc2c(c1)O[C@@H](CN(C)C(C)=O)[C@H](C)CN([C@H](C)CO)S2(=O)=O,-30.8% (inactive)
9,O=C(C1CCCC1)N1CCCCN2[C@@H](CO)[C@H](c3ccc(-c4cccc(F)c4)cc3)[C@@H]2C1,111% (active)
10,C[C@H]1CN([C@@H](C)CO)C(=O)Cc2cc(NC(=O)Cc3cn(C)c4ccccc34)ccc2O[C@H]1CN(C)Cc1ccccc1,83.1% (inactive)
11,O=C(Nc1ccc(-c2ccccc2)cc1)[C@@H]1[C@@H](CO)[C@@H]2Cn3c(cccc3=O)[C@H]1N2Cc1ccncc1,10.3% (inactive)
12,C[C@H]1CN([C@@H](C)CO)C(=O)c2cc(C#Cc3ccccc3F)cnc2O[C@H]1CN(C)C,87.2% (inactive)
13,COc1ccc(S(=O)(=O)Nc2ccc3c(c2)C(=O)N([C@@H](C)CO)C[C@H](C)[C@@H](CN(C)S(=O)(=O)c2ccc(F)cc2)OCCCC[C@H](C)O3)cc1,85% (inactive)
14,C[C@@H]1CN([C@@H](C)CO)C(=O)Cc2cc(NC(=O)C3CCCCC3)ccc2O[C@@H]1CN(C)Cc1ccc(C(=O)Nc2ccccc2N)cc1,103% (active)
15,CS(=O)(=O)N1CCCCN2[C@@H](CO)[C@@H](c3ccc(Br)cc3)[C@@H]2C1,-42.1% (inactive)
16,C[C@@H](NC(=O)C[C@@H]1CC[C@H]2[C@@H](COC[C@@H](O)CN2C(=O)Nc2cccc(F)c2)O1)c1ccccc1,33.4% (inactive)
17,CCCN(C)C[C@H]1Oc2cc(C#CC3CCCC3)ccc2S(=O)(=O)N([C@H](C)CO)C[C@@H]1C,98.6% (active)
18,CCNC(=O)C[C@@H]1CC[C@H]2[C@@H](COc3ccc(NC(=O)c4ccccc4Cl)cc3C(=O)N2C)O1,1.97% (inactive)
19,COCC#Cc1ccc2c(c1)O[C@@H](CN(C)S(C)(=O)=O)[C@H](C)CN([C@H](C)CO)S2(=O)=O,2.15% (inactive)
20,CCC(=O)Nc1ccc2c(c1)C(=O)N(C)[C@H]1CC[C@H](CC(=O)NC3Cc4ccccc4C3)O[C@H]1CO2,37.2% (inactive)
21,O=C(C[C@H]1CC[C@H]2[C@@H](COC[C@H](O)CN2C(=O)c2ccccn2)O1)N1CCN(c2ccccc2)CC1,-3.75% (inactive)

row,Compound,inhibition
1,CCCC#Cc1ccc([C@H]2[C@@H](CO)N3CCCCN(C(=O)c4ccc5c(c4)OCO5)C[C@@H]23)cc1,50.9% (inactive)
2,C[C@@H]1CCCCO[C@@H](CN(C)S(C)(=O)=O)[C@@H](C)CN([C@@H](C)CO)C(=O)c2cc(NS(=O)(=O)c3ccc(Cl)cc3)ccc2O1,46.7% (inactive)
3,CNC[C@@H]1Oc2cc(-c3ccccc3OC)ccc2S(=O)(=O)N([C@@H](C)CO)C[C@H]1C,42.1% (inactive)
4,CN1C(=O)c2cc(NC(=O)c3cnccn3)ccc2OC[C@@H]2O[C@H](CC(=O)O)CC[C@@H]21,8.56% (inactive)
5,C[C@@H]1CN([C@@H](C)CO)S(=O)(=O)c2ccc(C#Cc3ccc(F)cc3)cc2O[C@H]1CN(C)C(=O)NC1CCCC1,114% (active)
6,CC(=O)NC[C@H]1[C@H](c2ccc(C3=CCCCC3)cc2)[C@@H](CO)N1C(=O)NC(C)C,21.7% (inactive)
7,C[C@H](CO)N1C[C@H](C)[C@@H](CN(C)C(=O)CCC(F)(F)F)OCCCC[C@H](C)Oc2ccc(NC(=O)C3CCCCC3)cc2C1=O,39.7% (inactive)
8,C[C@H](CO)N1C[C@H](C)[C@@H](CN(C)S(=O)(=O)c2cccc(F)c2)Oc2ncc(-c3cccc(F)c3)cc2C1=O,49.3% (inactive)
9,COc1cccc(S(=O)(=O)N2CCCCN3[C@H](CO)[C@H](c4ccc(-c5ccncc5)cc4)[C@H]3C2)c1,111% (active)
10,COc1cccc(S(=O)(=O)N[C@@H]2CC[C@@H](CCNC(=O)Cc3ccncc3)O[C@H]2CO)c1,80.6% (inactive)
11,N#Cc1cccc(-c2ccc([C@H]3[C@@H](CO)N4CCCCN(C(=O)Nc5ccccc5)C[C@H]34)cc2)c1,75.3% (inactive)
12,C[C@H](CO)N1C[C@H](C)[C@@H](CN(C)C(=O)Nc2ccc3c(c2)OCO3)OCCCC[C@H](C)Oc2ccc(NC(=O)Nc3ccc(F)cc3)cc2C1=O,-31.4% (inactive)
13,C[C@H]1CN([C@@H](C)CO)C(=O)c2cc(C#CC(C)(C)O)cnc2O[C@H]1CN(C)C(=O)CC1CC1,-14.6% (inactive)
14,C[C@H](CO)N1C[C@H](C)[C@H](CN(C)C(=O)C2CCOCC2)Oc2ncc(C#Cc3ccccc3F)cc2C1=O,-27.2% (inactive)
15,CCS(=O)(=O)Nc1ccc2c(c1)C(=O)N(C)C[C@@H](OC)[C@@H](C)CN(C(=O)COC)[C@H](C)CO2,-5.98% (inactive)
16,CCCC#Cc1cnc2c(c1)C(=O)N([C@H](C)CO)C[C@H](C)[C@H](CN(C)C(=O)Cc1ccncc1)O2,-5.16% (inactive)
17,CN1CCCCN2[C@H](CO)[C@H](c3ccc(-c4ccc(F)cc4)cc3)[C@@H]2C1,14.5% (inactive)
18,C[C@H](CO)N1C[C@H](C)[C@@H](CN(C)C(=O)Nc2ccc3c(c2)OCO3)OCCCC[C@H](C)Oc2ccc(NC(=O)Nc3ccc4c(c3)OCO4)cc2C1=O,66.3% (inactive)
19,CC(C)NC(=O)N1[C@H](C#N)[C@@H](c2ccc(-c3ccc(F)cc3)cc2)[C@H]1CO,34.6% (inactive)
20,COCC(=O)Nc1ccc2c(c1)C(=O)N(C)[C@@H]1CC[C@H](CC(=O)NCC3CCCCC3)O[C@H]1CO2,-49.4% (inactive)
